Compound activity deposited in PubChem BioAssay by National Center for Advancing Translational Sciences (NCATS).
Pf growth 48h: Primary qHTS for delayed death inhibitors of the malarial parasite plastid, 48 hour incubation; P. falciparum luciferase growth in erythrocytes, 48 h; Potency, µM (highest dose often 28.7 µM), for the others: top-dose activity change, negative = inhibition, most hits filed as inhibitors; actives 5.9% (n = 310,000); further: potency means the concentration at half of the fitted maximal effect
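Parasite viability was followed by luminescence of a genomically integrated firefly luciferase. Cultures held 0.1% parasitemia at 2% hematocrit (final), incubated under 5% CO2 at 37 C.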
Sm TGR inh: qHTS Assay for the Inhibitors of Schistosoma Mansoni Peroxiredoxins. purified TGR, DTNB reduction, TNB absorbance 405 nm. Schistosoma mansoni thioredoxin glutathione reductase (TGR), Q962Y6. Potency, µM (doses to about 114 µM), inactives show top-dose activity change, negative = inhibition, usual class: inhibitors. AID 485364, 2010. actives 3% (n = 360,000); further: potency means the concentration at half of the fitted maximal effect; nearly all actives have a fitted effect of over 60% in size
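Kinetic colorimetric format: TGR-catalysed, NADPH-driven DTNB reduction monitored via TNB absorbance. Enzyme dispensed at 20 nM; compound exposure 15 min at room temperature before reaction start.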
HCMV inh: qHTS Assay for inhibitors of the human cytomegalovirus (HCMV); HFF cells, HCMV-luciferase reporter, 72 h; stronger effect = lower value; activity change, negative = inhibition, % at 57.5 µM; actives 4.5% (n = 410,000); in the data active means activity change below about -60%; inconclusive means no clear call, values can overlap the other calls; inactive means above about -39%
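Cell-based, HFFs, 1000 cells/well, 16 h 37C; cpds in DMSO + HCMV-luc, MOI 1 PFU/cell; 72 h 37C; OneGlo luminescence after 5 min RT; norm. to buffer vs Salinomycin 10uM.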
FBPA Giardia inh: qHTS Assay for Inhibitors of Fructose-1,6-bisphosphate Aldolase from Giardia Lamblia | actives 0.71% (n = 290,000) | AID 2451, 2010 | A8B2U2 | Potency, µM (titrated, usually from 59.6 µM), for inactives: top-dose activity, negative = inhibition, most hits filed as inhibitors | purified Giardia FBPA; further: potency means the concentration at half of the fitted maximal effect; nearly all actives have a fitted effect of over 55% in size
Target sequence (A8B2U2 whole entry, looked up): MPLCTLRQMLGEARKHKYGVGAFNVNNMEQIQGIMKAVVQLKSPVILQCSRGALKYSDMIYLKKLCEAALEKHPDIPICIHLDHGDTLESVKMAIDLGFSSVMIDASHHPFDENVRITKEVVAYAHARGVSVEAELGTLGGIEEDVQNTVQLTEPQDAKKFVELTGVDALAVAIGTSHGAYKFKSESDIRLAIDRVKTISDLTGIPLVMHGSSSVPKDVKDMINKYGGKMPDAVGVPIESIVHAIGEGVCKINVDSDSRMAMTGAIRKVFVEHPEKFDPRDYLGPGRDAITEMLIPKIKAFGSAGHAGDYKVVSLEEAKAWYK
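Giardia FBPA (40 nM reagent) was preincubated 10 min at RT with compound (up to 57.5 uM final), then substrate plus GAPDH/TPI/NAD/arsenate coupling system with diaphorase/resazurin was added; resorufin fluorescence (525/598 nm) was read after 20 min.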
Pf growth 96h: Primary qHTS for delayed death inhibitors of the malarial parasite plastid, 96 hour incubation. Potency, µM (series often up to 28.7 µM), without a hit: top-dose activity change, negative = inhibition, hits mostly inhibitors. AID 504834, 2011. actives 6.9% (n = 320,000). P. falciparum luciferase reporter growth, 96 h; further: potency means the concentration at half of the fitted maximal effect
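Compounds incubated with erythrocytes infected by luciferase-expressing P. falciparum (2% hematocrit, 0.05% parasitemia final) for 96 hours, 37 C in 5% CO2. Growth inhibition scored as decreased luciferase luminescence.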
* = called active by the depositor; ? = inconclusive; nt = no result shown; [ ] = remark or other dose. Compounds with a hit are over-represented: about 14% of the library has one in this group of screens. Unless noted, the call rests on the fitted dose curve; in most records, active means well fitted curve in the direction sought with a large enough effect; inconclusive means small, poorly fitted or top-dose-only effect, or another doubt; inactive means no such curve, though single readings can be large; an effect the other way counts as inactive or inconclusive. On the % scale 0 is the no-effect control and ±100 the full control effect.

SMILES	Pf growth 48h	Sm TGR inh	HCMV inh	FBPA Giardia inh	Pf growth 96h
COc1cc([N+](=O)[O-])ccc1-c1ccc(/C=N/NC(=O)c2ccccc2O)o1	2.6µM*	-33%	-8	-6%	?
CC(C)(C)C1CCC(C(=O)Nc2ccc(N3CCOCC3)cc2N2CCOCC2)CC1 (stereo unspecified)	10µM*	-22%	-23	nt	?
COc1cc(NC(=O)CN2C(=O)NC(C)(CCC(C)C)C2=O)cc(OC)c1 (stereo unspecified)	-16%	0%	65	0%	?
CCOC(=O)/C(C#N)=C/C1=C(N2CCOCC2)CC(C)(C)OC1	19%	28µM*	0	1%	24%
COc1ccc(NC(=S)N(Cc2cccnc2)Cc2cc3cc(OC)c(OC)cc3[nH]c2=O)cc1	?	2%	-21	2%	-22%
O=C(NCCCN1CCC(Cc2ccccc2)CC1)c1ccc2nc(N3CCOCC3)sc2c1	10µM*	6%	0	-4%	?
CCC(C)NS(=O)(=O)c1ccc(S(=O)(=O)Nc2cc3c(cc2C(C)=O)OCO3)cc1 (stereo unspecified)	20%	-13%	-26	5%	9.3µM*
Cc1cc(C(=O)OCn2nnc3ccccc3c2=O)c(C)n1-c1ccccc1	?	-7%	5	6%	1.9µM*
CCOC(=O)N1CCC(Nc2cc(C)nc3c(-c4ccccc4OC)c(C)nn23)CC1	9.3µM*	-5%	?	1%	2%
C#CCN1CC(COc2ccccc2)Oc2cccc(Oc3ccc(OC)cc3)c2S1(=O)=O (stereo unspecified)	nt	nt	-20	nt	nt
O=S(=O)(Nc1nc2ccccc2nc1-[n+]1cccc(N=C([O-])c2ccc(Cl)cc2)c1)c1ccccc1	?	-14%	?	-8%	8.3µM*
COc1cc(/C=N\Nc2nc(-c3ccc(C)cc3)c(NC(C)=O)s2)ccc1O	10µM*	-19%	0	-26%	5.9µM*
N[C@H](CSSC[C@@H](N)C(=O)O)C(=O)O	nt	nt	nt	3%	nt
COc1ccc(C)cc1S(=O)(=O)N(C)CC(=O)N1CCN(C)CC1	nt	2%	-5	2%	21%
O=C(NC(=S)Nc1ccc(Oc2ccc(Cl)cc2)cc1)c1ccccc1	-3%	-17%	-87*	-2%	?
CCOC(=O)COc1c(Cl)cc(C2NC(=S)NC(c3ccccc3)=C2C(C)=O)cc1OCC (stereo unspecified)	?	-4%	-60*	-1%	?
COc1ccc(-n2c(SCC(=O)Nc3nccs3)nc3sc4c(c3c2=O)CCN(C)C4)cc1	?	-22%	-14	-10%	?
CCN(CC)C(CNS(=O)(=O)c1ccc(Cl)cc1)c1ccccc1 (stereo unspecified)	1%	2%	38	-7%	?
COc1ccc(N2CC(C)Cn3c2nc2c3c(=O)n(CCc3ccccc3)c(=O)n2C)cc1 (stereo unspecified)	?	?	-4	7%	-9%
O=C(N/N=C/c1ccc(-c2cccc([N+](=O)[O-])c2)o1)c1ccccc1O	?	1%	9	2%	102%
C[n+]1ccc(/C=C/c2ccc(Br)cc2)cc1	0.33µM*	2%	-63*	1%	1.3µM*
COc1cccc(NC(=O)CC2NCCNC2=O)c1 (stereo unspecified)	nt	-11%	9	nt	nt
Cc1cc(OCC(O)CN2CCN(CCO)CC2)ccc1C(C)C (stereo unspecified)	-9%	-4%	-19	?	9.3µM*
COc1ccc(CCNC(=O)C2(C)CCC(=O)N2Cc2ccc(C)cc2)cc1OC (stereo unspecified)	-9%	7%	-5	6%	?
O=c1/c(=C/c2ccc([N+](=O)[O-])cc2)sc2n1CCCN=2	98%	3%	-91*	-8%	116%
SMILES	Pf growth 48h	Sm TGR inh	HCMV inh	FBPA Giardia inh	Pf growth 96h
CC(C)(C)S(=O)N1Cc2cc(C(=O)N[C@@H]3CCN(Cc4ccccc4)C3)nc(-c3cccc(-c4cc5ccccc5o4)c3)c2[C@@H]1CCO (stereo partly specified)	nt	nt	-7	nt	nt
COc1ccc(N2CCN(C(=O)CN=C3NS(=O)(=O)C(c4ccc(C)cc4)=C3C)CC2)cc1	?	-1%	-61*	-15%	4%
CCCCOC(=O)Cn1c(=O)c2c(nc(Br)n2Cc2ccccc2)n(C)c1=O	9.3µM*	-5%	-5	7%	?
Cc1nn(Cc2ccccc2)c(Cl)c1C(=O)Nc1ccc(OC(F)(F)F)cc1	-11%	-2%	-69*	0%	?
O=C(C1CC1)N1CCc2cc(S(=O)(=O)NCCCN3CCCCC3)ccc21	?	7%	-4	nt	?
CC(C)CN1CCCC(N2CCN(c3cccc(Cl)c3)CC2)C1 (stereo unspecified)	5%	9%	?	15%	?
Cc1coc2cc3oc(=O)c4c(c3cc12)CCC4	16%	-13%	nt	5%	nt
COc1cccc(CNC(=O)CSc2ccc(-c3ccco3)nn2)c1	-4%	8.9µM*	-16	-4%	2%
Cc1cc(NC(=O)CN2C(=O)NC(c3ccccc3)(c3ccc(C)c(C)c3)C2=O)no1 (stereo unspecified)	?	-10%	-12	nt	4.1µM*
COc1ccc(C2CC(=O)C(C=NCCCN3CCOCC3)=C(O)C2)cc1 (stereo unspecified)	11%	?	14	0%	3.3µM*
Cn1cc([N+](=O)[O-])c(C(=O)NNC(=O)c2ccc([N+](=O)[O-])cc2Cl)n1	1%	-13%	11	4%	7%
Cc1cccnc1C(NC(=O)C1CCN(CCCc2ccccc2)CC1)c1ccc(F)cc1 (stereo unspecified)	nt	nt	12	nt	nt
Cc1cc(C)c(S(=O)(=O)c2c(C)cccc2C)c(OCC(C)C)n1	12µM*	8%	-15	5%	12µM*
CC(C)(C)CN1CCC(Oc2cccc(C(=O)N3CCNC(=O)C3(C)C)c2)CC1	11%	0%	8	nt	12µM*
Cc1ccc(C(=O)NCCc2cccs2)cc1	223%	19%	-61*	1%	?
Cc1cc2nc(-c3ccc(F)cc3)c(Cc3cccc(Cl)c3)n2c(C)c1Br	nt	nt	32	nt	nt
CC(NC(=O)CCCC1=NS(=O)(=O)c2ccccc2N1)c1ccccc1 (stereo unspecified)	nt	-3%	17	nt	nt
